The nature of test [1]: TOX21_p53_BLA_p3_viability: Viability Assessment in the Tox21 HCT-116 p53 Agonism Beta-lactamase Assay, Phase 3 (AID 2283593).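 Note: cells exposed to compound for 16 h before reading.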 In outline: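 Cellular ATP was quantified by CellTiter-Glo luminescence, read after 30 min at room temperature. Beforehand, HCT116 cells (4000/well) received compound 5 h post-seeding, 217-fold diluted from DMSO, then incubated 16 h at 37C.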
Test [2] deals with Cellular tumor antigen p53 (Homo sapiens) (UniProt P04637). The test can be described thus: TOX21_p53_BLA_p3_ratio: Tox21 HCT-116 p53 Agonism Beta-lactamase Assay, Ratio, Phase 3 (AID 2283596). The method, boiled down: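 HCT116 p53-bla cells (4000/well) given compound in DMSO (217-fold dilution) after 5 h, incubated 16 h at 37C. CCF4-AM substrate 2 h at room temperature; 460/530 nm emission ratio, gain fitted against DMSO.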
Chain of Cellular tumor antigen p53 (Homo sapiens) (P04637 whole entry, looked up): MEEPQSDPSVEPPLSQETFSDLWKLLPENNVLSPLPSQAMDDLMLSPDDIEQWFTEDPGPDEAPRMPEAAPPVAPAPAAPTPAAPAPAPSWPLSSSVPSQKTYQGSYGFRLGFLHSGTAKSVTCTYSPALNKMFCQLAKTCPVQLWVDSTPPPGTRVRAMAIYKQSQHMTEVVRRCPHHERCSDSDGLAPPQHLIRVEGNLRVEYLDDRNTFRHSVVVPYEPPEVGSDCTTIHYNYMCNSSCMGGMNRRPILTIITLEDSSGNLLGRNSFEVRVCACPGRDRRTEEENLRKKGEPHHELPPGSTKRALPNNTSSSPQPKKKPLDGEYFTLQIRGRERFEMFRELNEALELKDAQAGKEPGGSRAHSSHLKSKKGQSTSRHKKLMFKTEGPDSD

Test [3] can be described thus: TOX21_p53_BLA_p4_viability: Viability Assessment in the Tox21 HCT-116 p53 Agonism Beta-lactamase Assay, Phase 4 (AID 2283597).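 Note: hits lower the luminescence signal meaning cytotoxicity.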 The method, boiled down: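 Luminescent ATP readout (CellTiter-Glo, 30 min, room temperature) in the same wells as the p53 bla ratio. HCT116 cells were treated for 16 h at 37C with DMSO-dissolved compounds.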
Test [4] deals with Cellular tumor antigen p53 (Homo sapiens) (UniProt P04637). The test can be described thus: TOX21_p53_BLA_p5_ratio: Tox21 HCT-116 p53 Agonism Beta-lactamase Assay, Ratio, Phase 5 (AID 2283599). The method, boiled down:
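Beta-lactamase reporter ratio (blue 460 nm over green 530 nm, 405 nm excitation) after 2 h CCF4-AM loading, in HCT-116 cells exposed 16 h at 37 C to compounds pinned at 217-fold dilution. Increases relative to DMSO baseline scored.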

A short description of test [5]: TOX21_p53_BLA_p5_viability: Viability Assessment in the Tox21 HCT-116 p53 Agonism Beta-lactamase Assay, Phase 5 (AID 2283600). The method, boiled down: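 Seeded cells (4000/well) settle 5 h before compound addition. Plates then incubate 16 h at 37C, receive FRET substrate for 2 h, and finally CellTiter-Glo, with luminescence measured after a 30 min room-temperature incubation.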

Test [6] concerns the target Cellular tumor antigen p53 (Homo sapiens) (UniProt P04637). The test can be described thus: TOX21_p53_BLA_p4_ratio: Tox21 HCT-116 p53 Agonism Beta-lactamase Assay, Ratio, Phase 4 (AID 2283601). The method, boiled down: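 Signal is the blue/green (460nm/530nm) ratio of cleaved versus uncleaved CCF4-AM substrate, read after 2 h substrate loading. Cells were HCT116 carrying the p53-responsive beta-lactamase reporter, dosed 16 h at 37C, 5% CO2; CellTiter-Glo measured in parallel.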

Test [7] can be described thus: Tanguay_ZF_120hpf_MORT_legacy: (Legacy) Oregon State University Tanguay Lab 120 Hour Post-fertilization zebrafish Assay for Mortality (AID 2283633).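 For AC50: fitted as increase in binary mortality versus DMSO negative control.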 In outline: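 Single dechorionated Tropical 5D embryos were held with test chemical (0.64% DMSO final) from 6 to 120 hpf at 28C under foil. Deaths at 24 or 120 hpf were recorded as binary calls, analysed for increase over DMSO controls.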

A short description of test [8]: Tanguay_ZF_120hpf_YSE_legacy: (Legacy) Oregon State University Tanguay Lab 120 Hour Post-fertilization zebrafish Assay for Yolk Sac Edema (AID 2283634). In outline: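 Single dechorionated embryos were held in sealed plates at 28C with test chemical (0.64% DMSO final) from 6 hpf until 120 hpf. Edema of the yolk sac was then recorded as a binary endpoint; non-mortality endpoints were skipped for dead embryos.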

A short description of test [9]: Tanguay_ZF_120hpf_EYE_legacy: (Legacy) Oregon State University Tanguay Lab 120 Hour Post-fertilization zebrafish Assay for Eye Malformation (AID 2283636). The method, boiled down:
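Read-out is binary presence or absence of eye malformation, scored by brightfield microscopy at 120 hpf. Single larvae were exposed from 6 hpf in embryo medium containing 0.64% DMSO, with DMSO as baseline.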

The nature of test [10]: Tanguay_ZF_120hpf_SNOU_legacy: (Legacy) Oregon State University Tanguay Lab 120 Hour Post-fertilization zebrafish Assay for Snout Malformation (AID 2283637). The method, boiled down: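 Snout malformation read as a yes/no call on brightfield images of 120 hpf larvae (Tropical 5D strain). Static exposure began at 6 hpf on dechorionated embryos in 0.64% DMSO, with gain of signal analysed versus DMSO controls.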

The nature of test [11]: Tanguay_ZF_120hpf_JAW_legacy: (Legacy) Oregon State University Tanguay Lab 120 Hour Post-fertilization zebrafish Assay for Jaw Malformation (AID 2283638). The method, boiled down:
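Wild-type 5D embryos, chorion removed at 4 hpf, dosed singly from 6 hpf; 28C static, sealed, foil-covered, to 120 hpf. Endpoint: jaw defect yes/no (brightfield); mortality excludes scoring.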

Test [12] in a line: Tanguay_ZF_120hpf_OTIC_legacy: (Legacy) Oregon State University Tanguay Lab 120 Hour Post-fertilization zebrafish Assay for Otic Vesicle Malformation (AID 2283639). The method, boiled down:
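Tropical 5D wild-type zebrafish embryos were exposed statically in sealed, foil-covered plates at 28C until 120 hpf, with 0.64% (vol/vol) DMSO final. Otic vesicle malformation was scored present/absent by brightfield microscopy, with DMSO as baseline.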

Test [13] is described as follows: Tanguay_ZF_120hpf_BRAI_legacy: (Legacy) Oregon State University Tanguay Lab 120 Hour Post-fertilization zebrafish Assay for Brain Malformation (AID 2283641). In outline:
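Static exposure of staged wild-type embryos until 120 hpf, kept at 28C with light excluded and final DMSO of 0.64% (vol/vol). Presence or absence of brain malformation was noted under brightfield; mortality precluded scoring.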

Test [14] can be described thus: Tanguay_ZF_120hpf_SOMI_legacy: (Legacy) Oregon State University Tanguay Lab 120 Hour Post-fertilization zebrafish Assay for Somite Malformation (AID 2283647). The method, boiled down:
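Somitogenesis defects are recorded as binary calls in whole larvae at 120 hpf after continuous static chemical exposure starting at 6 hpf in dechorionated 5D embryos. DMSO serves as negative control and baseline.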

A short description of test [15]: Tanguay_ZF_120hpf_PFIN_legacy: (Legacy) Oregon State University Tanguay Lab 120 Hour Post-fertilization zebrafish Assay for Pectoral Fin Malformation (AID 2283648).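 Note: each larva judged yes or no for fin defect by brightfield with dead larvae skipped.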 In outline: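 5D WT zebrafish; pronase dechorionation 4 hpf; 1 embryo/well at 6 hpf; static exposure to 120 hpf, 28C, sealed, foil-covered; final DMSO 0.64% v/v; 5 uM trimethyltin chloride positive control; fin defect scored yes/no.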

Test [16] in a line: Tanguay_ZF_120hpf_CFIN_legacy: (Legacy) Oregon State University Tanguay Lab 120 Hour Post-fertilization zebrafish Assay for Caudal Fin Malformation (AID 2283649). The method, boiled down: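 Single dechorionated 5D wild-type embryos are dosed at 6 hpf (final DMSO 0.64%) and held statically at 28C. Caudal fin malformation is recorded as present or absent at 120 hpf under brightfield, excluding dead embryos.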

Test [17] in a line: Tanguay_ZF_120hpf_PIG_legacy: (Legacy) Oregon State University Tanguay Lab 120 Hour Post-fertilization zebrafish Assay for Pigmentation Malformation (AID 2283650). In outline: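 Pronase dechorionation at 4 hpf; embryos plated at 6 hpf, one per well; static exposure, sealed and foil-covered, 28C, to 120 hpf; pigmentation read by brightfield, binary; DMSO 0.64% baseline, 5uM trimethyltin chloride positive control.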

The nature of test [18]: Tanguay_ZF_120hpf_AXIS_legacy: (Legacy) Oregon State University Tanguay Lab 120 Hour Post-fertilization zebrafish Assay for Body Axis Malformation (AID 2283635).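 For AC50: potency for an increased fraction of larvae scored with body axis malformation.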 The method, boiled down:
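Each dechorionated embryo was exposed alone from 6 hpf, with DMSO at 0.64% (vol/vol) and trimethyltin chloride 5 uM as positive control. Axis malformation was recorded at 120 hpf unless the embryo had died.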

The nature of test [19]: Tanguay_ZF_120hpf_CIRC_legacy: (Legacy) Oregon State University Tanguay Lab 120 Hour Post-fertilization zebrafish Assay for Circulatory Malformation (AID 2283651). In outline: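 Tropical 5D wild-type embryos, dechorionated with pronase at 4 hpf, were placed singly in wells at 6 hpf and exposed statically at 28C to 120 hpf (0.64% DMSO final). Circulatory malformation was scored present/absent by brightfield microscopy.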

The nature of test [20]: Tanguay_ZF_120hpf_PE_legacy: (Legacy) Oregon State University Tanguay Lab 120 Hour Post-fertilization zebrafish Assay for Pericardial Edema (AID 2283640). In outline: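 Zebrafish larvae are exposed from early development to 120 hpf at 28C, with 0.64% DMSO final. Each surviving larva receives a yes/no pericardial edema call by brightfield imaging, analysed relative to the DMSO baseline.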

The structures appear in SMILES notation. Where “and” joins values, the source holds several entries; their conditions need not be identical. Identical values can stand only once. Records with an inconclusive call do not appear. Some compounds were tested as several samples or in several runs, with calls that do not always agree. Calls of active or inactive are those of the source. Rule for the calls: active = hit-call score of the fitted dose curve at least 0.9, where 1 is the maximum; inconclusive = response in the unintended direction; inactive = score below 0.9.

In general, AC50 refers to the midpoint of the concentration-response curve, whichever way the signal moves. Turning to `CC(C)(C)c1cc(/C=C2\SC(N)=NC2=O)cc(C(C)(C)C)c1O`, the result in test [1], in test [2], in test [8], in test [9], in test [10] and in test [11] was inactive. Moreover, the compound was called inactive in test [12], in test [13], in test [14], in test [15], in test [16] and in test [17]. Besides, the AC50 in [3] is 84.4 µM (active); in test [4], 90.1 µM (active); in test [5], 76.4 µM (active); in test [6], 62.3 µM (active); in test [7], 25.5 µM (active).

As for `c1ccc2n[nH]nc2c1`, the outcome in test [1], in test [2], in [3], in test [4], in test [5] and in [6] was inactive. The outcome in test [7], in test [8], in test [18], in test [9], in [10] and in [11] was inactive. Further, the compound was called inactive in [12], in test [13], in test [15], in test [16], in test [17] and in [19].

For the compound `CCN(Cc1cccc(S(=O)(=O)O)c1)c1ccc(C(=C2C=CC(=[N+](CC)Cc3cccc(S(=O)(=O)O)c3)C=C2)c2ccccc2S(=O)(=O)[O-])cc1`, the outcome in test [1], in [2], in [4], in test [5], in [6] and in test [7] was inactive. The outcome in test [8], in test [18], in [9], in test [10], in [11] and in test [12] was inactive. Also, the compound was called inactive in [15], in test [16], in test [17] and in [19]. Further, the AC50 in [3] is 35.5 µM (active).

As to `NCc1cccc(C2CCN(C(=O)c3ccc(C#Cc4ccccc4F)o3)CC2)c1`, the AC50 was 72.2 µM (active) in [1]; 86.8 µM (active) in test [2]; 65.6 µM (active) in test [3]; 82.9 µM (active) in test [4]; 84.4 µM (active) in test [6]; 12 µM (active) in test [7]. Moreover, the result in [5], in test [18], in test [9], in test [10], in [11] and in test [12] was inactive. Moreover, the compound was classed as inactive in [13], in [16] and in test [17].

In the case of `CCN(CC)C(=O)c1cc(S(=O)(=O)Cc2ccccc2)c(N2CCC(c3ccccc3)CC2)cc1N(CC)CCN(C)C`, the AC50 in test [1] was 30.3 µM (active); in test [3] it was 17.9 µM (active) and 25.1 µM (active); in test [5] it was 40.1 µM (active); in [6], 32.6 µM (active) and 42.6 µM (active); in test [7] it was 11.7 µM (active); in test [18] it was 18.2 µM (active). The figures for the AC50 in [10] and in [13] were 18 µM (active) and 13.8 µM (active), respectively. For the same compound, the outcome in [1], in test [2], in test [4], in [9], in test [11] and in test [12] was inactive. Besides, the outcome in test [20], in test [14], in [15] and in test [19] was inactive.

Consider `Cc1ccc2oc(CN(Cc3ccccc3)C(=O)Nc3c(F)cc(F)cc3F)c(-c3ccc(Cl)cc3)c2c1`, for which the result in [1], in test [2], in test [3], in test [4], in test [5] and in [6] was inactive. Besides, the call in test [7], in test [18], in test [9], in test [10], in test [11] and in test [12] was inactive. The compound was called inactive in test [13], in test [16], in test [17] and in [19].

For the compound `O=C1CCC(C2CCCCC2)CC1`, the outcome in test [1], in test [2], in test [3], in [4], in test [5] and in test [6] was inactive. For the same compound, the compound was called inactive in test [7], in test [8], in [18], in [9], in test [10] and in test [11]. In addition, the compound was called inactive in test [12], in test [13], in [15], in test [16], in test [17] and in test [19].

Source of the values: PubChem BioAssay (EPA / NIEHS).
